JMJD2E inh = blocks human JMJD2E demethylase activity; B2RXH2; JMJD2E catalytic domain, FDH-coupled NADH fluorescence (FDH is formaldehyde dehydrogenase); Potency, µM (doses to about 57.1 µM), without a hit: top-dose activity change, negative = inhibition, actives largely listed as inhibitors; hit rate 1.6% among 230,000; AID 2147;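 further: potency means the concentration at half of the fitted maximal effect; 0% = wells with enzyme and -100% = buffer wells without enzyme; nearly all actives have a fitted effect of over 50% in size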
PNC inhibitor = blocks assembly of the perinucleolar compartment; PC3M PTB-GFP, PNC prevalence imaging, 16 h; stronger effect = lower value; activity change (PNC), negative = inhibition, % at 10 µM; hit rate 3.1% among 140,000; AID 2417;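 active means readout at or below -70, meaning at least 70% loss of cells showing the perinucleolar compartment, a nuclear body marking cancer cells; inconclusive means readout between -30 and a set limit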;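 further: plate controls were DMSO wells for no effect and camptothecin positive control wells for full effect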
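Read-out is percentage of cells bearing a perinucleolar compartment, from automated 20x imaging of fixed, Hoechst-stained PC3M PTB-GFP cells. Cells were seeded 4 h, then exposed 16 h to compound (23 nl of library stock) in duplicate plates.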
HPGD inh = blocks human HPGD enzyme activity. P15428. purified HPGD, NADH fluorescence kinetic, PGE2 substrate. Potency, µM, for inactives: at the top dose activity change, negative = inhibition, most hits filed as inhibitors. hit rate 4.3% among 150,000; further: potency means the concentration at half of the fitted maximal effect
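20 nM HPGD preincubated 15 min at room temperature with compound in 50 mM Tris-HCl pH 8, 0.01% Tween 20. Started with 1 mM NAD+ and 30 uM prostaglandin E2; NADH fluorescence (360/450 nm) read 5 times over 30-s intervals, last minus first.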
ALDH1A1 inh = blocks purified human ALDH1A1 activity; Potency, µM (top dose mostly 75.3 µM), for inactives: at the highest dose activity, negative = inhibition, actives largely listed as inhibitors; P00352; hit rate 7.3% among 220,000; Purified ALDH1A1, NADH fluorescence, propionaldehyde substrate;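 further: potency means the concentration at half of the fitted maximal effect; plate controls were no enzyme wells and a reference inhibitor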
Target sequence (P00352 whole entry, looked up): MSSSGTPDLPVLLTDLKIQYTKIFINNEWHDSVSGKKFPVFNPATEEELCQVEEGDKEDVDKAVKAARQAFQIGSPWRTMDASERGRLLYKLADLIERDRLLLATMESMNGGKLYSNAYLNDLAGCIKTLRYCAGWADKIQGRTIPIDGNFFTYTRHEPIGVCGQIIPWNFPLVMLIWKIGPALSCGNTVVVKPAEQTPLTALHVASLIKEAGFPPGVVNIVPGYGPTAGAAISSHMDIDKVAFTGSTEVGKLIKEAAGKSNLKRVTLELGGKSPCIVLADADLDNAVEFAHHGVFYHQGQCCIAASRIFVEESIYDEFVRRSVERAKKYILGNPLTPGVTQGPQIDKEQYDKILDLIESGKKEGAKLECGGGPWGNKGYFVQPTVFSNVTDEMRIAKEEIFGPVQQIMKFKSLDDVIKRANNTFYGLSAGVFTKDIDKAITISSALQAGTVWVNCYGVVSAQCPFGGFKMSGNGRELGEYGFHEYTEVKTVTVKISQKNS
Starred values were filed as active, the others as inactive; ? = inconclusive; . = no result given; ! = not confirmed by another sample; [ ] = another dose, or the depositor's remark. Hits are enriched below; roughly 11% of the tested compounds scored in any of these assays. Unless noted, the call rests on the fitted dose curve; in most records, active means well fitted inhibition curve with a large enough effect (not every such curve was filed as active); inconclusive means small, poorly fitted or top-dose-only effect, or another doubt; inactive means no such curve, though single readings can be large or run the other way. Unless noted, on the % scale 0 is the no-effect control and ±100 the full control effect.

SMILES	JMJD2E inh	PNC inhibitor	HPGD inh	ALDH1A1 inh
Cc1cc(C)cc(Oc2ccccc2C=O)c1	3%	-18	-4%	-1%
NS(=O)(=O)c1ccc(NC(=O)CCc2ccccc2)cc1	-5%	-10	-4%	5%
O=C(c1ccccc1)c1ccc(C(=O)N2CCOCC2)cc1	-1%	-29	7.9µM*	-4%
CCOc1ccc(/C=N/OCC(=O)NCc2ccc3c(c2)OCO3)cc1OC	-9%	27	.	10%
CCOC(=O)C1CCCN(C(=O)CN2C(=O)/C(=C/c3ccc(OC)cc3)Oc3ccccc32)C1 (configuration not stated)	-2%	19	?	0%
Cc1cccc(Oc2ccc(NC(=O)c3ccccc3C(=O)O)cc2)c1	-22%	.	.	.
N#Cc1c(/N=C/c2cc3ccccc3s2)sc2c1CCC2	?	?	-17%	25µM*
COc1cc(C=C2C(=O)c3ccccc3C2=O)ccc1O	-15%	.	.	?
CC(=O)Nc1ccccc1C=C1c2ccccc2-c2ccccc21	.	.	-8%	9%[13.5 µM]
CNC(=O)C1C(=S)NC(N)=C(C#N)C1c1ccccc1 (configuration not stated)	?	-4	-8%	18µM*
O=C(CSc1nc2ccccc2s1)Nc1ccc2c(c1)oc1ccccc12	-8%	31	-14%	25µM*
COc1ccc(C(=O)N2CCC[C@@]3(CCN(Cc4nccs4)C3)C2)cc1	.	.	-24%	8.9µM*
Cc1cc2sc3nc(=O)n(-c4ccccc4)c(=O)n3c2cc1C	3%	.	.	.
CC1CCC2(CC1)NC(=O)N(CC(=O)c1cn(CCC#N)c3ccccc13)C2=O (configuration not stated)	1%	.	.	7.1µM*
COc1ccc(CCNC(=O)CSc2nnc3ccc(-c4cccnc4)nn23)cc1OC	-8%	.	.	-4%
COC(=O)c1ccccc1NC(=O)C1CC(=O)N(c2ccc(F)cc2)C1 (configuration not stated)	6%	41	-7%	1%
COc1c(-c2coc3cc4c(cc3c2=O)CC(OC(C)=O)C(C)(C)O4)ccc2c1C=CC(C)(C)O2 (configuration not stated)	-1%	.	-8%	-4%
CC1=C(CC/C(C)=N/NC(N)=S)C(C)(C)CCC1	-6%	?	-19%	28µM*
CN(C)c1ncc2nc(-c3cc(F)cc(F)c3)c(=O)n(-c3ccccc3)c2n1	.	.	.	18%
CC(C)C(NC(N)=O)C(=O)NC1CCCCC1 (configuration not stated)	-2%	.	.	-2%
O=C(Cn1cnnn1)Nc1ccccc1Cc1ccccc1	3%	-100*	-2%	1%
Cc1ccc(S(=O)(=O)Nc2cccc(Oc3cnccn3)c2)cc1	8%	.	.	7.9µM*
CCOC(=O)C(CC)Sc1ncnc2nc[nH]c12 (configuration not stated)	-4%	-100*	-8%	1%
c1ccc(-c2noc(CSc3nnnn3C3CCCCC3)n2)cc1	-4%	-12	-23%	3.2µM*
Cc1ccccc1Cn1c(CN2CCc3ccccc3C2)nc2c1c(=O)n(C)c(=O)n2C	?	-10	-1%	32µM*
SMILES	JMJD2E inh	PNC inhibitor	HPGD inh	ALDH1A1 inh
COc1c(-c2coc3cc4c(cc3c2=O)CC(O)C(C)(C)O4)ccc2c1C=CC(C)(C)O2 (configuration not stated)	4%	.	16µM*	?
CCOC(=O)C1CCN(CC(=O)N2C(C)CCCC2C)CC1 (configuration not stated)	?	-7	-19%	11µM*
CC1(C)CC(=O)C(C=NCCN2CCN(C3CC(=O)N(c4ccc(Cl)c(Cl)c4)C3=O)CC2)=C(O)C1 (configuration not stated)	0%	.	.	22µM*
Cc1noc(C)c1C(=O)N1CCC2(CCCN(C(=O)Nc3cccc(F)c3)C2)CC1	.	.	-2%	3%
C[C@H](Br)C(=O)c1ccc2cc(Br)c3ccccc3c2c1	.	.	1%	?
CCCCNC(=O)c1ccccc1Cl	-1%	-22	8.9µM*	15%
COCCn1c(SCc2nnc(-c3ccccc3)o2)nc2sc3c(c2c1=O)CCC3	-2%	51	7.1µM*	-8%
CC(=O)NCC(=O)OCC(=O)c1ccc(Br)cc1	-10%	9	-8%	8%
CCOc1ccc(OCCSc2nc3ccccc3[nH]2)cc1	-4%	-92*	25µM*	-6%
Cn1cc(C(=O)N/N=C/c2cccc([N+](=O)[O-])c2)c2ccccc21	-2%	.	.	.
O=C(N/N=C/c1ccccc1OCC(=O)N1CCCC1)C(=O)Nc1ccccc1F	2%	?	-15%	8%
O=C(/C=C/c1ccncc1)c1ccc2c(c1)OCCO2	5%	.	.	0.89µM*
C=C(C)[C@H]1CC=C(CO)CC1	.	.	-9%	?
O=C(Nc1ccccc1-c1ccccc1)C(=O)Nc1ccccc1-c1ccccc1	-13%	.	.	.
O=C1[C@@H]2C(c3cccnc3)=NO[C@@H]2C(=O)N1c1ccc(Br)cc1	0%	.	.	7.9µM*
CCOC(=O)/C(C#N)=C\c1ccc(N2CCN(C/C=C/c3ccccc3)CC2)cc1	-12%	35	-15%	?
CC(NC(=S)N1CCN(c2ccccc2)CC1)c1ccccc1 (configuration not stated)	8%	.	.	.
O=C(O)CCC(=O)c1ccc2c(c1)OCCO2	-11%	36	-15%	12%
CCOc1cc(C2CC(=O)N3CN(C4CCCCC4)CSC3=C2C#N)ccc1O (configuration not stated)	?	?	25µM*	6.3µM*
CCC(Sc1nnnn1-c1ccccc1)C(=O)Nc1nc2ccccc2s1 (configuration not stated)	-1%	-100*	-15%	?
CCN(CC)S(=O)(=O)c1ccc(N2CCOCC2)c(NC(=O)Cc2ccccc2)c1	-3%	75	-9%	13µM*
Cc1ccc(N2NC(C)(c3cccs3)NC2=S)cc1 (configuration not stated)	?	32	-21%	18µM*
O=C(CNS(=O)(=O)c1ccccc1)NCC(=O)OCc1ccc(C(=O)c2ccccc2)cc1	-25%	30	20µM*	-22%
O=C(Cn1cc2c(n1)CCCCC2)Nc1ccccc1Br	-1%	.	.	.
COC(=O)C1C2CC3c4[nH]c5cc(OC)ccc5c4CCN3CC2CC(OC(=O)c2cc(OC)c(OC)c(OC)c2)C1OC (configuration not stated)	20µM*	.	-9%	-9%
O=C(c1ccco1)N(Cc1ccccc1)c1cccc([N+](=O)[O-])c1	?	.	.	20µM*
CC(=O)Nc1ccc(S(=O)(=O)N2CCN(CC(=O)N3CCOCC3)CC2)cc1	0%	.	.	.
Cc1nn(Cc2ccccc2)c(C)c1N	?	-90*	-7%	-2%

Source: PubChem BioAssay
